Results: PubChem BioAssay AID652104 (National Center for Advancing Translational Sciences (NCATS), 2013)
In all, about 410,000 compounds went through this assay and about 7,200 (1.8%) were called active. Inconclusive results (about 7%) are left out. Calls follow the shape of the dose curve; as a rule, active = well fitted activation curve with a large enough effect; inconclusive = small, poorly fitted or top-dose-only effect, or another doubt; inactive = no such curve, though single readings can be large or run the other way. The full list was thinned out, with actives kept by preference.

Assay: qHTS of TDP-43 Inhibitors; also: nearly all actives have a fitted effect of over 50% in size; as to growth rescue (activation): % of control where 0% means no effect
Details: TDP-43 expressing yeast growth rescue, BacTiter-Glo, 24 h; series mostly up to 46.1 µM; growth rescue (activation): at the top concentration
Procedure, shortened: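 Readout is BacTiter-Glo luminescence of cell growth, so inhibitors register as activators. TDP-43-expressing yeast at OD600=0.02 in galactose medium, after raffinose pregrowth to mid-log, were incubated with compound for 24 hr at 30 deg C.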
Potency is read from the fitted curve at half-maximal effect.

Growth rescue (activation), inactive:
CCOc1ccc(C(=O)Nc2ccc3nc4c(c(Nc5ccccc5OC)c3c2)CCCC4)cc1 -14.8%, Cc1cc(OCc2ccc(C(=O)Nc3ccc(C(=O)O)cc3)o2)ccc1Cl -9.15%, COC(=O)c1sc2ncccc2c1-n1c(C)ccc1C 22.8%, Brc1cccc(-c2nnn3c2nc(NC2CCCCC2)c2ccccc23)c1 9.58%, CN(C(=O)CSc1nnc(NC(=O)Nc2ccccc2)s1)c1ccccc1 22.1%, CCOC(=O)c1c(C)oc2ccc(N(C(=O)c3ccncc3)S(=O)(=O)c3ccc(CC)cc3)cc12 19.9%, O=C(O)c1[nH]c2ccccc2c1C(c1cccc(O)c1)c1c(C(=O)O)[nH]c2ccccc12 5.7%, COc1cccc(CNC(=O)C2CCN(S(=O)(=O)c3ccc4c(ccn4C)c3)CC2)c1 25.2%, COc1ccc(-c2onc(C)c2C)cc1S(=O)(=O)NCc1cccs1 9.4%, COc1ccc([C@H]2CC(=O)C=C(c3ccc(CO)cc3)C2)cc1 4.37%, CC1CC(=O)Nc2ccccc2N1S(=O)(=O)c1cccs1 (centres undefined) -21.7%, O=C(Cn1cc(SCc2ccccc2)c2ccccc21)N1CCCCC1 0%, Cc1cccc(-n2ncc(C(=O)N3CCC(C)CC3)c2C2CCN(C(=O)OC(C)(C)C)CC2)c1 -10.8%, CCOc1cc(/C=N/n2cnnc2)c(Br)cc1O -10.2%, O=C(O)C1CCN(c2ccc([N+](=O)[O-])cc2[N+](=O)[O-])CC1 -6.44%, COc1cc(C(O)c2nc(-c3cnn(C)c3)cs2)ccc1F (centres undefined) 0%, Cc1cc(Br)cn2c(Cc3ccccc3C(F)(F)F)c(C3CCCCC3)nc12 -0.49%, Cc1ccc2nc(/C(C#N)=C/c3ccc(-c4ccc(C(=O)OC(C)C)cc4)o3)[nH]c2c1 29.7%, CC1=C(c2ccc(C)cc2)S(=O)(=O)NC1=NCCCN1CCN(c2cc(C)ccc2C)CC1 14.6%, COc1cccc(C(=O)Nc2c3c(nn2-c2cccc(C)c2C)CS(=O)(=O)C3)c1OC -20.6%, Cc1ccccc1CNC(=O)CCc1cn(Cc2ccccc2C)c2ccccc12 20.1%, Cc1csc(NC(=O)CSc2nnc(-c3cccnc3)o2)n1 -8.58%, CC(=O)NNC(=O)c1csc(Cc2c(Cl)sc3ccc(Cl)cc23)n1 2.99%, O=C(CCn1c(=O)c2sccc2n(Cc2ccc(F)cc2)c1=O)NCc1ccc2c(c1)OCO2 13.5%, O=C(COC(=O)c1ccc(Cl)nc1)NCc1cccs1 16.7%, CCc1ccc(NC(=O)c2sc3nc4c(cc3c2N)CN(CC)CC4)cc1 26.6%, CCOc1ccc(CNCc2c(C(=O)O)c(C)n(Cc3cccc(OC)c3)c2C)cc1OC 20.8%, C/C(=N/OC(=O)c1c(-c2c(F)cccc2Cl)noc1C)c1cnccn1 3.39%, COc1cccc(C(=O)NCc2ccc3c(c2)CCN3C(=O)c2ccncc2)c1 28.9%, Cc1ccc2ncc(C(=O)Nc3ccc(OC(F)(F)F)cc3)c(=O)n2c1 0.45%, CCc1ccc(NC(=O)c2cc3c(=O)n(Cc4cccnc4)ccc3nc2C)cc1 6.57%, CC(=O)C1=C(C)NC(=O)NC1c1ccc2c(c1)OCO2 (centres undefined) -15%, Cc1ccc2c(=O)c(C(=O)c3cccc(Cl)c3)cn(CC(=O)NCc3ccccc3)c2n1 -1.08%, CCOc1ccc(-c2cc(C)n3nc(C(=O)Nc4ccc(C)c(C)c4)cc3n2)cc1 10%, COc1ccc(C)cc1S(=O)(=O)Nc1cccc(Cl)c1Cl 13%, CCOc1ccc(NC(=O)CSc2nncn2C)cc1 -8.46%, CCCCC12CN3CC(C)(CN(C1)C3c1ccc(O)c(OC)c1)C2=O (centres undefined) 9.06%, O=C(COc1ccc(Cl)cc1)N(Cc1ccco1)Cc1ccco1 14.7%, COc1ccc(CCNC(=O)c2ccc3c(c2)sc2nc(-c4ccc(C)cc4)cn23)cc1OC 19.4%, COC(=O)CN1C(C)=Nc2ccc(Br)cc2C1c1ccccc1 (centres undefined) -3.72%, CCOc1cc(C2C(C(=O)Nc3ccc(OC)cc3)=C(C)Nc3nc(SC)nn32)ccc1O (centres undefined) 26.8%, CCOc1ccc(CNC(=O)C2CCN(c3nnc(-n4cccc4CNc4ccc(C)cc4)s3)CC2)cc1OC 9.74%, O=C(CO/N=C/c1ccccc1OC(F)F)NC1CCCC1 26.6% [at 9.22 µM], N#Cc1ccccc1Cn1cnc2nc3c(cc2c1=O)CCCC3 -11%, Cc1ccc2nc(CN3CCN(S(=O)(=O)c4ccc(C)c(C)c4)CC3)oc2c1 24.1%, CCN(CC)CCN(C)C(c1ccnc2ccccc12)c1nnnn1-c1ccc2c(c1)OCCO2 (centres undefined) -2.36%, O=C(NCCc1ccccc1)c1ccc2c(c1)N(Cc1ccc(F)cc1)C(=O)c1ccccc1S2(=O)=O 3.53%, C=CCC(NCc1ccco1)c1ccc(OC)cc1 (centres undefined) -8.96%, Cc1ccc(C)c(NC(=O)C2CCCN(S(=O)(=O)c3cn(C)cn3)C2)c1 (centres undefined) 16.4%, CCOC(=O)c1ccc(N2C(=O)CC(Sc3nc(O)c(CC)c(=O)[nH]3)C2=O)cc1 (centres undefined) 8.69%, CC(C)(C)c1ccc(C(=O)NCC(c2ccc(Cl)cc2)N2CCOCC2)cc1 (centres undefined) 0%

Potency, active:
Cc1oc2cc(Br)c(O)c(Br)c2c1C(=O)c1ccccc1 22.4 µM, Cc1cccc(NC(=O)c2nc(S(=O)(=O)Cc3ccccc3)ncc2Cl)c1 7.08 µM, CCn1c(COc2ccc(OC)cc2)nnc1SCC(=O)Nc1cc(OC)ccc1OC 17.8 µM, COc1ccccc1-c1nnc(NC(=O)c2ccc3ncsc3c2)o1 11.2 µM, Cc1cc(-c2cccs2)nc(-n2cccc2)n1 12.6 µM, CC1(C)Cc2ccccc2/C(=C/C(=O)c2ccccc2)N1 12.6 µM, COC(=O)N/N=C/c1ccc(-c2ccc(Cl)c(Cl)c2)o1 12.6 µM, CCC(=O)c1ccc(N2CCN(C(=O)c3cc([N+](=O)[O-])ccc3F)CC2)c(F)c1 12.6 µM, COc1ccc(Nc2cc(Sc3ccc(OC)cc3)ncn2)cc1 22.4 µM, COc1ccc(-c2csc(Nc3ccccn3)n2)cc1 3.55 µM, O=C1C2C3C=CC(C3)C2C(=O)N1c1ncc([N+](=O)[O-])s1 (centres undefined) 14.1 µM, Cc1ccc(Nc2nc(-c3ccc(O)cc3O)cs2)nc1 20 µM, O=S(=O)(NC1CC2CCC1C2)c1ccc(Cl)cc1 (centres undefined) 7.08 µM
